{"source": "PubChem BioAssay AID720553", "about": "(National Center for Advancing Translational Sciences (NCATS), 2013)", "note": "Out of some 340,000 compounds screened, about 3,300 (0.97%) were called active. For the sample, actives were picked, then their nearest neighbours and some compounds at random. Values without a mark were called inactive.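 The calls were made as follows: active = maximum activity change below -70%; inconclusive = maximum activity change from -70% to -50%; inactive = maximum activity change above -50%.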 % is scaled to controls: 0 for no effect and ±100 for the full control effect.", "data": [{"tested_on": "Potassium voltage-gated channel subfamily H member 2, brain isoform KCNH2 3.1 (human)", "experiment": "qHTS for Inhibitors of KCHN2 3.1: Mutant qHTS", "settings": "U2OS KCNH2 3.1, thallium flux FluxOr; active compounds read low", "summary_of_the_method": "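U2OS cells transduced with KCNH2 3.1 mutant virus (1.77 x 10^8 /mL, 4 h), plated overnight at 37 C, loaded 45 min with FluxOr dye plus Red40 quencher. Thallium flux rate constant from kinetic reads after stimulation buffer, normalised to controls.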", "values": [{"compound": "O=C(Nc1ccc(N2CCCCC2)cc1)c1cc(S(=O)(=O)N2CCOCC2)ccc1F", "activity change": "-0.576%"}, {"compound": "O=C1c2cccc3cccc(c23)C(=O)N1CCCCCc1n[nH]c(=S)o1", "activity change": "-159% (active)"}, {"compound": "CC1=C(C(=O)N(C)C)CC(CC(=O)NCCN2CCOCC2)C(=O)N1Cc1ccccc1", "note": "(stereo not drawn)", "activity change": "-16.9%"}, {"compound": "CC(C)c1cc(C(=O)NC2CCCCCC2)c2ccccc2n1", "activity change": "2.17%"}, {"compound": "Cc1ccc(S(=O)(=O)/N=C2\\C=C(NS(=O)(=O)c3ccc(C)cc3)C(=O)c3ccccc32)cc1", "activity change": "17.4%"}, {"compound": "CCOc1ccc(S(=O)(=O)N2CCC(c3ccccc3)CC2)cc1C(=O)O", "activity change": "-0.0458%"}, {"compound": "C[C@@H]1CN([C@@H](C)CO)S(=O)(=O)c2ccc(-c3ccc(C(=O)N(C)C)cc3)cc2O[C@@H]1CN(C)Cc1ccccc1C(=O)O", "activity change": "-0.261%"}, {"compound": "CC(=O)Nc1ccc(CN2CCC(Oc3ccc(C(=O)N4CCCC4)cc3)CC2)cc1", "activity change": "9.17%"}, {"compound": "CCOC(=O)C1(CCOc2ccccc2)CCN(Cc2ccc(C#CCCO)cc2)CC1", "activity change": "-7.38%"}, {"compound": "O=C(O)CCCN1C(=O)C2C3c4ccccc4C(c4ccccc43)[C@@H]2C1=O", "note": "(stereo partly drawn)", "activity change": "-134% (active)"}, {"compound": "CCOc1ccc(S(=O)(=O)NCCC(=O)NNC(=O)c2ccc(F)cc2)cc1", "activity change": "7.87%"}, {"compound": "Cc1ccc2c(c1)N(S(=O)(=O)c1cc(-c3cc(C)no3)ccc1C)CCO2", "activity change": "-82.2% (active)"}, {"compound": "COc1cccc(CNCCc2c[nH]c3ccccc23)c1OCc1ccccc1F", "activity change": "-1.51%"}, {"compound": "COc1ccc(S(=O)(=O)N2CCCCC2)cc1C(=O)NC1CCS(=O)(=O)C1", "note": "(stereo not drawn)", "activity change": "26.3%"}, {"compound": "C[C@H](CO)N1C[C@H](C)[C@@H](CN(C)Cc2ccc3c(c2)OCO3)OCc2cnnn2CCCC1=O", "activity change": "-0.449%"}, {"compound": "N#CCSc1ccccc1NC(=O)CN1C(=O)NC(CCc2ccccc2)C1=O", "note": "(stereo not drawn)", "activity change": "0.381%"}, {"compound": "O=C(COC(=O)c1cccc(Cl)c1)Nc1ccc2[nH]c(=O)[nH]c2c1", "activity change": "-16.7%"}, {"compound": "c1ccc2c(c1)nnn2-c1ccncc1", "activity change": "1.83%"}, {"compound": "CCCCN1C(=O)C(CC(=O)NC(c2ccccc2)c2ccccc2)CC(C(=O)N2CCOCC2)=C1C", "note": "(stereo not drawn)", "activity change": "-3.63%"}, {"compound": "C[C@@H]1CN([C@H](C)CO)C(=O)CCCn2cc(nn2)CO[C@H]1CN(C)S(C)(=O)=O", "activity change": "21.6%"}, {"compound": "O=C(Nc1ccncc1)c1ccccc1[N+](=O)[O-]", "activity change": "8.15%"}, {"compound": "CCC(O)C1CCN(Cc2cn(-c3ccc(OC)cc3)nc2-c2cccc(F)c2)CC1", "note": "(stereo not drawn)", "activity change": "-90.7% (active)"}, {"compound": "O=C(NCCOc1ccccc1)c1ccccc1F", "activity change": "2.92%"}, {"compound": "Nc1cccc(OCCCCCOc2cccc(N)c2)c1", "activity change": "-1.75%"}, {"compound": "CCOC(=O)Cn1c(=O)n(Cc2ccc(OC)cc2)c(=O)c2cccnc21", "activity change": "-6.36%"}, {"compound": "O=C(COC(=O)c1ccccc1Cl)NC1CCCCCCC1", "activity change": "-1.39%"}, {"compound": "Cc1cc2c3ccccc3[nH]c(=O)n2n1", "activity change": "-1.28%"}, {"compound": "COc1ccc(S(=O)(=O)N(C)C[C@H]2OCc3cnnn3CCCC(=O)N([C@H](C)CO)C[C@H]2C)cc1", "activity change": "11.2%"}, {"compound": "COC(=O)c1ccc(Cc2ccccc2)o1", "activity change": "10.6%"}, {"compound": "C/C(=C\\c1ccco1)CN1CCC(N2CCC(C(=O)N3CCOCC3)CC2)CC1", "activity change": "-81.6% (active)"}, {"compound": "CCC(C)(C)n1nnnc1C(c1ccccc1OC)N1CCSCC1", "note": "(stereo not drawn)", "activity change": "-86.1% (active)"}, {"compound": "Cc1cc2cc3n(c2nn1)N=C(Cl)CC3", "activity change": "-0.335%"}, {"compound": "Cc1cccc(-n2cc(CN3CCN(C(=O)c4ncn[nH]4)CC3)c(-c3cccc(F)c3)n2)c1", "activity change": "0.932%"}, {"compound": "Cc1ccc(Nc2nc(N)nc(CN3CCN(Cc4ccccc4)CC3)n2)cc1Cl", "activity change": "-99.4% (active)"}, {"compound": "CCOC(=O)C(C(=O)c1ccccc1)C(c1ccccc1)c1nccc2ccccc12", "note": "(stereo not drawn)", "activity change": "-15.2%"}, {"compound": "COc1ccc(NC(=O)N(C)C[C@H]2Oc3ncc(C#C[C@@H](C)O)cc3C(=O)N([C@H](C)CO)C[C@H]2C)cc1", "activity change": "-1.97%"}, {"compound": "CN(C)CCN(C(=O)CN1C(=O)c2ccccc2C1=O)c1nc2cc3c(cc2s1)OCCO3", "activity change": "4.48%"}, {"compound": "O=C(CN1CCN(CC(=O)Nc2ccc3c(c2)OCO3)CC1)Nc1ccc(F)cc1", "activity change": "-109% (active)"}, {"compound": "CC(=O)c1ccc(OCC(=O)N(C)C2CCS(=O)(=O)C2)cc1", "note": "(stereo not drawn)", "activity change": "-6.59%"}, {"compound": "O=C(O)CCCN1C(=O)c2ccccc2Sc2ncccc21", "activity change": "-3.66%"}, {"compound": "CCOC(=O)C1CCN(C(=O)COc2cc(C)c(Br)c(C)c2)CC1", "activity change": "-6.53%"}, {"compound": "Cc1cc2c(cc1C)N(Cc1ccccc1)C1=NCCCN12", "activity change": "-15.2%"}, {"compound": "O=C(N/C(=C\\c1ccc([N+](=O)[O-])cc1)C(=O)N1CCCCC1)c1ccco1", "activity change": "-4.37%"}, {"compound": "COc1ccc(C(CCNCc2ccccc2F)c2ccc(F)cc2)cc1", "note": "(stereo not drawn)", "activity change": "-100% (active)"}, {"compound": "CC(C)CC1C(=O)N(Cc2cn(Cc3ccco3)nn2)CCS(=O)(=O)N1Cc1ccc(-c2ccc(Cl)c(Cl)c2)cc1", "note": "(stereo not drawn)", "activity change": "-7.55%"}, {"compound": "CC1CCN(CC(O)COc2ccc(C(=O)c3ccccc3)cc2)CC1", "note": "(stereo not drawn)", "activity change": "-6.71%"}, {"compound": "COc1ccc(NC(=O)c2sc3nc(C)nc(N4CCN(c5ccccn5)CC4)c3c2C)c(OC)c1", "activity change": "-30.8%"}, {"compound": "Cc1ccc(Cc2c(-c3ccc(C)cc3)nc3c4ccccc4ccn23)cc1", "activity change": "-46.3%"}, {"compound": "O=C(COc1ccc(Br)cc1)OCC(=O)c1ccc[nH]1", "activity change": "-1.12%"}, {"compound": "COc1cccc(-c2noc(C3CCCN(C(=O)c4ccc(F)cc4)C3)n2)c1", "note": "(stereo not drawn)", "activity change": "16.8%"}, {"compound": "COc1ccc(NC(=O)c2cc(-c3ccc(C)o3)nc3ccccc23)cc1", "activity change": "-28.1%"}, {"compound": "CC1(C)Cc2cccc(OCC(=O)N3CCN(c4ccc([N+](=O)[O-])cc4)CC3)c2O1", "activity change": "-91.8% (active)"}, {"compound": "CC1CCCC(NC(=O)COC(=O)c2ccccc2C(=O)N(C)C2CCCCC2)C1C", "note": "(stereo not drawn)", "activity change": "7.73%"}, {"compound": "C[C@H]1CN([C@@H](C)CO)C(=O)CCCn2cc(nn2)CO[C@@H]1CN(C)S(=O)(=O)c1ccc(-c2ccccc2)cc1", "activity change": "-9.74%"}, {"compound": "CC(C)N1C(=O)N(c2ccccc2)C(C)(O)CC1(C)C", "note": "(stereo not drawn)", "activity change": "-71.4% (active)"}, {"compound": "CC(C)Oc1ccc(CN2CCC(n3nccc3NC(=O)c3cccnc3)CC2)cc1", "activity change": "-80.6% (active)"}, {"compound": "Cc1cccc(N2C(=O)N3[C@H](c4ccc(F)cc4)[C@@H]4C(=O)N(C5CCCCC5)C(=O)[C@@H]4[C@]3(Cc3ccccc3)C2=O)c1", "activity change": "-81.5% (active)"}, {"compound": "CC1(c2cccc(N)c2)OCCO1", "activity change": "-12.6%"}, {"compound": "O=c1[nH]c(CN2CCOCC2)nc2scc(-c3ccccc3)c12", "activity change": "0.718%"}, {"compound": "Cc1ccccc1NC(=O)c1cnn(-c2ccccc2)c1NC(=O)c1ccco1", "activity change": "11.4%"}, {"compound": "CC1(C(=O)OCC(=O)Nc2ncc(Cl)cc2Cl)CC1(Cl)Cl", "note": "(stereo not drawn)", "activity change": "0.747%"}, {"compound": "Fc1ccccc1/C=N/Nc1cc(N2CCCCC2)ncn1", "activity change": "11.8%"}, {"compound": "C[C@@H]1CN([C@@H](C)CO)C(=O)c2cc(NS(C)(=O)=O)ccc2O[C@@H](C)CCCCO[C@H]1CN(C)C(=O)Nc1ccc2c(c1)OCO2", "activity change": "11.4%"}, {"compound": "CC(=O)Nc1ccc(OCC(O)CN2CCN(c3ccccc3Cl)CC2)cc1", "note": "(stereo not drawn)", "activity change": "-1.41%"}, {"compound": "Cc1ccc(S(=O)(=O)N2CCOCC2)cc1NC(=O)CSc1nnc(N)s1", "activity change": "1.46%"}, {"compound": "COc1ccccc1NC(=O)C(CC(=O)O)Cc1cc(C)cc(C)c1", "note": "(stereo not drawn)", "activity change": "12.9%"}, {"compound": "COc1cccc(C(=O)N2CCCC(CCC(=O)NCc3ccc(F)c(F)c3)C2)c1", "note": "(stereo not drawn)", "activity change": "-33.7%"}, {"compound": "O=C(O)c1ccccc1Cc1ccc(F)c2ccccc12", "activity change": "1.01%"}, {"compound": "O=S(=O)(c1cccs1)N1CCN(CCOc2ccccc2)CC1", "activity change": "-99.6% (active)"}, {"compound": "O=C(Nc1ccc(S(=O)(=O)N2CCCCCC2)cc1)c1c(F)cccc1F", "activity change": "-17.5%"}, {"compound": "COc1cccc(OC)c1C(=O)Nc1c(C(=O)N2CCN(c3ccccn3)CC2)oc2ccccc12", "activity change": "-4.91%"}, {"compound": "O=C(Nc1ccc2c(c1)[C@@H]1C[C@@H](CC(=O)N3CCCCC3)O[C@@H](CO)[C@@H]1O2)NC1CCCCC1", "activity change": "7.85%"}, {"compound": "CCN1C(=O)[C@H]2[C@@H](c3ccccc3)N[C@]3(CCCN(Cc4ccc(C)cc4)C3=O)[C@H]2C1=O", "activity change": "28.9%"}, {"compound": "Cc1c(NC(=O)COC(=O)/C=C/c2cccc(F)c2)c(=O)n(-c2ccccc2)n1C", "activity change": "1.3%"}, {"compound": "CCn1c(CNC(=O)c2ccccc2)nnc1SCC(=O)N1CCN(c2ccccc2)CC1", "activity change": "-7.37%"}, {"compound": "CC1CCc2[nH]c3ccc(C(=O)N(C)CC(=O)Nc4cccc(F)c4)cc3c2C1", "note": "(stereo not drawn)", "activity change": "13.3%"}, {"compound": "CCOc1ccc(C2c3[nH]c4ccccc4c3CCN2Cc2cccn2-c2ncccn2)cc1", "note": "(stereo not drawn)", "activity change": "-73.3% (active)"}, {"compound": "CSC1=NN(c2ccccc2)CN(c2ccccc2)N1C", "activity change": "-1.49%"}, {"compound": "N#Cc1ccc(C2=CC(=O)C[C@H](c3ccc(Cl)cc3)C2)cc1", "activity change": "-83.2% (active)"}, {"compound": "CCCCCC(=O)N1C[C@H](O)[C@@H](n2cc(COC(=O)c3ccccc3)nn2)C[C@@H]1c1ccc(C)cc1", "activity change": "-34.6%"}, {"compound": "COc1cccc(/C=C2\\SC(=S)N(CCCC(=O)N3CCOCC3)C2=O)c1", "activity change": "-1.71%"}, {"compound": "CC(C)N(Cc1ccccc1)C(=S)Nc1ccc(OC(F)F)cc1", "activity change": "-14.2%"}, {"compound": "COc1ccc(-c2[nH]nc3c2C(c2ccncc2)C(C#N)=C(N)O3)cc1", "note": "(stereo not drawn)", "activity change": "4.99%"}, {"compound": "COc1ccc(C(CNC(=O)c2ccc(OCc3cscn3)cc2)N2CCCC2)cc1", "note": "(stereo not drawn)", "activity change": "-4.07%"}, {"compound": "O=C(CSc1nc2[nH]ncc2c(=O)n1-c1ccccc1)N1CCCc2ccccc21", "activity change": "-184% (active)"}, {"compound": "CC1=C(C(=O)Nc2cccc(C(=O)NCC(C)c3ccccc3)c2)SCCO1", "note": "(stereo not drawn)", "activity change": "3.22%"}, {"compound": "COc1ccc(-n2c(-c3ccc(Cl)cc3)n[nH]c2=S)c(OC)c1", "activity change": "-3.64%"}, {"compound": "O=C(COc1ccc(S(=O)(=O)N2CCCC2)cc1[N+](=O)[O-])N1CCCCC1", "activity change": "-5.01%"}]}]}
